Measured values published in article PMC5540273 (PLoS ONE, 2017).

System: T1, YES
T1 construct: gene YES1
Details: concentration: 1 μM, replicates: in singlicate; n = 1
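Note: KINOMEscan kinase panel screen.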

SMILES | %Inh [%]
Nc1n[nH]c2cnc(-c3ccccc3)cc12 [SB-642124] | 24
CN(c1ccc(NC(=O)Nc2cc(C(F)(F)F)ccc2F)cc1)c1ccnc(Nc2ccc(S(N)(=O)=O)cc2)n1 [GW809893] | 80
CC(C)c1nc(-c2cccc(NS(=O)(=O)c3c(F)cccc3F)c2F)c(-c2ccnc(Nc3ccc(N4CCOCC4)nc3)n2)s1 [GSK2008607] | 99.6
O=C(Nc1cccc(-c2nn3ncccc3c2-c2ccnc(Nc3ccccc3)n2)c1)c1c(F)cccc1F [GSK198271] | 99.5
O=C(Nc1ccccc1F)NC1CCN(c2ccnc(Nc3ccc(F)cc3)n2)CC1 [GSK1379800] | 4
Cl.c1ccc(-c2ccc3c(Nc4ccc5[nH]ccc5c4)ccnc3c2)nc1 [GW440138] | 40
COc1ccc(CNC(=O)NC2CCN(c3ccnc(Nc4ccc(F)cc4)n3)CC2)cc1 [GSK1379788] | 0
CN(C)Cc1ccc(-c2ccc3c(Nc4ccc(Oc5ccccn5)cc4)ccnc3c2)o1 [GW567148] | 64
CNC(=O)c1ccccc1Nc1nc(Nc2ccc(N3CCOCC3)cc2)ncc1Cl.Cl [GSK1576028] | 98.7
CCS(=O)(=O)c1ccc(OC)c(Nc2nccc(-c3c(-c4cccc(NC(=O)c5c(F)cccc5F)c4)nn4ncccc34)n2)c1 [GSK326180] | 90.1
c1ccc(Oc2ccc(Nc3ccnc4cc(-c5ccc(CNCCN6CCOCC6)o5)ccc34)cc2)nc1 [GW567145] | 48
Cc1ccc(C)c(NC(=O)NC2CCN(c3ccnc(Nc4ccc(F)cc4)n3)C2)c1 (stereo not shown) [GSK1379720] | 9
CCn1c(-c2nonc2N)nc2c(C#CC(C)(C)O)ncc(OCCCCN)c21.O=C(O)C(F)(F)F.O=C(O)C(F)(F)F [GSK507274] | 16
COc1cc2c(cc1OCCN1CCNCC1)ncc1c3ccc(C#N)cc3[nH]c21 | 0
COc1cccc(C(=O)Nc2cccc(Oc3ccc4nc(NC(=O)C5CC5)cn4n3)c2)c1 | 92.7
FC(F)(F)c1ccc(/C=C/c2cncnc2Nc2ccc3[nH]c(Cc4ccccc4)nc3c2)cc1 [GW709199] | 0
Cc1cccc(Nc2nc(N[C@H]3CCNC3)ncc2C(N)=O)c1.Cl [GSK2197149] | 41
NCCCC(NC(=O)c1cc(Br)c(-c2ccnc3[nH]ccc23)s1)c1ccccc1.O=C(O)C(F)(F)F.O=C(O)C(F)(F)F (stereo not shown) [GSK1287544] | 0
CC(C)(C)c1ccc2nccc(Nc3cccc(O)c3)c2c1 [GW856795] | 5

SMILES | %Inh [%]
c1ccc(-c2n[nH]cc2Nc2ccnc3ccccc23)nc1 [GW694077] | 0
COc1cccc(NC(=O)NC2CCN(c3ccnc(Nc4cc(OC)c(OC)c(OC)c4)n3)C2)c1 (stereo not shown) [GSK1379763] | 1
COC(=O)Nc1nc2ccc(Oc3ccc(NC(=O)Nc4cc(C(F)(F)F)ccc4F)cc3)cc2n1C.Cl [GW692089] | 0
COc1cccc(C2=C(Nc3ccc(Cl)c(C(=O)O)c3)C(=O)NC2=O)c1 [SB-390769] | 8
COc1cc(Nc2nccc(-c3c(-c4cccc(NC(=O)c5c(F)cccc5F)c4)nn4ccccc34)n2)cc(OC)c1OC [GSK323521] | 8
Cn1cc(-c2[nH]c3cc(NC(=O)[C@H](N)C4CCCCC4)cc4c3c2C=NNC4=O)cn1 | 88
Nc1ncc(-c2cccnc2)c2scc(-c3ccc4c(c3)CCN4C(=O)Cc3ccccc3)c12 [GSK683281] | 28
CCCCc1nn2ncccc2c1-c1ccnc(Nc2ccc(N3CCN(C)CC3)cc2)n1 [GW684941] | 81
O=C(Nc1n[nH]c2cc(-c3ccoc3)ccc12)C1CC1 [SB-738481] | 3
Cl.c1ccc(-c2ccc3c(Nc4ccc5[nH]ncc5c4)ccnc3c2)nc1 [GW440137] | 14
Cn1cc(-c2ccc3c(c2)CCN3C(=O)Cc2cccc(Cl)c2)c2c(N)ncnc21 [GSK2606590] | 21
COc1cccc(-c2ccc3c(NC(=O)C4CC4)n[nH]c3n2)c1 [SB-710903] | 13
Nc1ncc(-c2ccc3nccc(-c4ccncc4)c3c2)cc1S(=O)(=O)N1CCOCC1 [GSK1627798] | 0
COc1cc(Nc2nccc(N3CCC(NC(=O)Nc4cccc(C(C)=O)c4)C3)n2)cc(OC)c1OC (stereo not shown) [GSK1379753] | 12
COCCOCCOc1cc2ncc3c4ccc(C#N)cc4[nH]c3c2cc1OC | 13
COc1ccc(Nc2nccc(NCCNC(=O)c3cc4ccccc4s3)n2)cc1 [GSK1379896] | 5
COC(=O)Nc1nc2cc(Oc3ccc(NC(=O)Nc4cc(C(F)(F)F)ccc4F)cn3)ccc2[nH]1.Cl.Cl [GW681170] | 24
O=C(Nc1n[nH]c2nc(-c3ccc(O)cc3)ccc12)C1CC1 [SB-710363] | 0
